# Screening data deposited in PubChem by several laboratories.
# EphB4 antag = antagonists of human EphB4-ephrin-B2 interaction; EphB4 LBD / TNYL-RAW-Alexa532 peptide, fluorescence polarization; 97,000 tested, 0.15% active; AID 720; inhibition, % at 7 µM;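 active = inhibition above the screen-wide mean inhibition plus 3 SD, cut at about 15% in these data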;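 also: 0% = DMSO wells and 100% = excess unlabeled TNYL-RAW peptide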
# DAT uptake mod = human DAT dopamine uptake with cocaine, either direction; Q01959; 110,000 tested, 1.3% active; LLC-PK1 hDAT cells, [14C]-dopamine uptake with cocaine IC80; actives deviate in either direction; B-score at 10 µM;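 active = Z score or B-score, a plate-position-corrected score, falls beyond the plate's 99.7% confidence bounds, in either direction; inactive = both scores lie inside the 99.7% bounds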;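 also: scored against the spread of the other compound wells on the same plate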
# D1 allo mod = allosterically modulates the human D1 dopamine receptor; P21728; HEK293 D1, CRE-luciferase, dopamine EC30 potentiation; actives deviate in either direction; B-score at 10 µM; 58,000 tested, 5.9% active;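 active = luminescence count or its row- and column-corrected plate score outside the 99.7% band of the plate's sample wells, on either side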
# Numbers without * were called inactive; · = no result shown. Shown is part of a subset that was picked to be rich in hits.
SMILES,EphB4 antag,DAT uptake mod,D1 allo mod
CCOC(=O)C(O)(CC(=O)c1ccc(OC)cc1)C(F)(F)F (centres undefined),2,-8.8*,·
O=C(Nc1nc2nc(-c3ccccc3)cc(-c3ccccc3)n2n1)c1ccco1,2,0.0085,-2.5*
COc1ccc(OC)c(NC(=O)Cc2coc3cc(C)cc(C)c23)c1,1,-0.073,·
COC(=O)c1sc(N)c(C(=O)OC)c1COC(=O)C1CC(=O)N(Cc2ccco2)C1 (centres undefined),-3,0.22,0.062
O=C(C1=C[C@H](c2coc3ccccc3c2=O)C[C@H](OCCCCO)O1)N1CCOCC1,·,-0.55,·
C[C@H]1O[C@@H](O[C@H]2[C@@H](O)C[C@H](O[C@H]3[C@@H](O)C[C@H](O[C@H]4CC[C@@]5(C)[C@H](CC[C@@H]6[C@@H]5C[C@@H](O)[C@]5(C)[C@@H](C7=CC(=O)OC7)CC[C@]65O)C4)O[C@@H]3C)O[C@@H]2C)C[C@H](O)[C@@H]1O,·,-6.2*,·
C=C1c2ccccc2S(=O)(=O)N(Cc2ccccc2)C1COCc1ccccc1 (centres undefined),·,0.91,·
Cc1ccc(-c2nnc3ccc(SCC(=O)N4CCCCC4)nn23)cc1,·,·,-0.58
c1ccc(-c2nc(NCCCn3ccnc3)c3oc4ccccc4c3n2)cc1,-3,3.5*,·
Cc1ccc(-n2c3c(c(=O)[nH]c2=O)C(C(F)(F)F)(C(F)(F)F)NC(=O)N3)cc1,9,-0.44,·
NS(=O)(=O)c1cc(C(=O)N2CCc3ccccc32)c(Cl)cc1Cl,2,1.2,·
C=CCc1ccccc1OCC(O)CN1CCN(c2ccccc2OC)CC1 (centres undefined),0,-0.71,-6.1*
CCN(CC)CCCN1C(=O)C(=O)/C(=C(/O)c2ccc3c(c2)OCCO3)C1c1ccc(C)o1 (centres undefined),·,·,2.3*
O=C(NCc1cccc(Br)c1)C1CC(c2ccccc2C(F)(F)F)=NO1 (centres undefined),·,-0.12,·
Cc1ccc(Nc2nc(Cl)nc(N(C)C#N)n2)cc1,-11,0.12,·
Oc1[nH]c2ccccc2c1N=Nc1nc2ccccc2s1,15*,·,·
CC1(C)C=C(c2ccc(O)cc2)CC(C)(C)N1,-4,-0.34,0.33
Cn1cc(-c2nnnn2-c2cccc(C(F)(F)F)c2)c(C(F)(F)F)n1,-3,-0.99,·
COc1cccc(N2CCN(Cc3ccsc3)CC2)c1,-1,·,·
CC(C)C(=O)c1cn(CC(=O)N2CCCc3ccccc32)c2ccccc12,5,-0.12,·
CCn1c(SCC(=O)N2CCCC2)nc2c(c1=O)SC(C)C2 (centres undefined),·,-0.7,0.55
CC(=O)c1cccc(NC(=O)c2nccnc2C(=O)O)c1,4,-0.58,-3.5*
C=CCNC(=O)c1c2c(nc3ccccc13)-c1ccccc1CC2,-5,-1.3,·
Cc1ccc(C(=O)Nc2ccccc2N2CCN(C(=O)C(C)C)CC2)cc1,-2,0.45,0.19
CCN(Cc1nc2ccccc2c(=O)[nH]1)Cc1cc(=O)oc2cc(OC)ccc12,-3,-0.61,·
SMILES,EphB4 antag,DAT uptake mod,D1 allo mod
Cc1cc2c(c(=O)n1Cc1ccccn1)C(c1ccc3c(c1)OCO3)C(C#N)=C(N)O2 (centres undefined),·,1.1,-0.26
CCOC(=O)c1c(NC(=O)CSc2nnnn2C)sc(C)c1C,-3,0.16,1.7
Cc1ccc2nc3sc(C(=O)N4CCOCC4)c(N)c3cc2c1,7,-0.074,-5.5*
COC(=O)c1ccc(OC)cc1OCC(=O)N1CCN(c2ccc(F)cc2)CC1,1,0.55,·
CCNC(=O)COc1ccc2ccccc2c1,0,0.45,0.45
Cc1cccc(Cn2c(=O)n(-c3ccc(CC(=O)NCc4ccco4)cc3)c(=O)c3sccc32)c1,1,0.24,·
CCOc1ccc(/C=N/n2c(SC)nnc2-c2ccccc2)cc1OCC,2,3.3*,·
N#CCSc1nnc(CNc2ccc(F)cc2)o1,5,-0.84,·
CC(C)(C)CC(=O)Nc1ccc(Nc2ccccc2)cc1,-14,-0.2,·
Cc1nc(NC(=O)c2ccc(Cl)cc2)sc1-c1csc(Nc2cccc(F)c2)n1,-4,1.7,·
Cc1ccc(-n2nnc(-c3ccnc4ccccc34)n2)cc1,·,0.95,·
CSc1sc(C(=O)O)c2c1C(=O)CCC2,-1,-2.3*,·
CCCCCc1cc(=O)oc2c(C(CCN3CCCC(C)C3)c3cc(OC)c(OC)c(OC)c3)c(OC)cc(OC)c12 (centres undefined),·,-2.9*,·
CCOC(=O)c1nc2sc3c(c2c(=O)[nH]1)CCCC3,8,0.61,0.21
Cc1cccc(Nc2ncc3c(n2)CC(c2ccco2)CC3=O)c1 (centres undefined),-3,0.56,0.32
COc1ccc(-c2csc(NC(=O)C3CCCCN3S(=O)(=O)c3ccccc3)n2)cc1 (centres undefined),10,0.9,·
NC(=O)C1CCN(c2ncnc3c2c(-c2ccccc2)cn3-c2ccccc2)CC1,-9,-0.14,-3.8*
O=C(CSc1nc2sc3c(c2c(=O)n1-c1ccccc1)CCCC3)NCc1ccco1,-4,·,0.71
COc1cccc(OCCSc2nnc3sc4ccccc4n23)c1,-9,1.9,0.26
CC1(C(=O)NCc2cccnc2)CCC(=O)N1Cc1cccs1 (centres undefined),·,·,-0.34
CCCN(Cc1cc2ccc(C)cc2[nH]c1=O)S(=O)(=O)c1ccccc1,0,-0.31,·
COC(=O)c1ccc(-c2sc3nc(N4CCOCC4)c4c(c3c2N)CCCC4)o1,-1,0.026,-0.11
COc1ccc(-n2ncc3c(N4CCC(C)CC4)ncnc32)cc1,·,·,-5.8*
N#Cc1c(NC(=O)Cn2cnc3ccccc3c2=O)oc(-c2ccccc2)c1-c1ccccc1,1,-0.47,-4.7*
CCOCCc1nnc(NC(=O)C(CC)c2ccccc2)s1 (centres undefined),4,0.73,·
Cc1cc(C)cc(C(=O)N2CC(=O)Nc3ccccc32)c1,1,-3.3*,·
